NPC1 promoter act = activates the NPC1 promoter; Huh7 NPC1 promoter luciferase reporter, 24 h; Potency, µM (doses to about 9.22 µM), for inactives: at the top dose activation, actives largely listed as activators; actives 2.4% (n = 320,000); AID 485313; also: % of control where 0% means no effect; nearly all actives have a fitted effect of over 60% in size
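Huh7 cells stably carrying NPC1 promoter–luciferase, plated in Opti-MEM with 10% FBS for 2 h, were exposed to compound in DMSO for 24 h at 37 °C; luciferase reagent was added for 10 min and luminescence read.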
ELG1 genotox = induces genotoxicity in HEK293T cells with luciferase-tagged ELG1. Potency, µM (titrated, usually from 46 µM), for the others: at the top dose activity change, positive = activation, usual class: activators. AID 504466. HEK293T ELG1-luciferase reporter, luminescence, 16 h. actives 1.3% (n = 330,000); also: % of control where 0% means no effect; nearly all actives have a fitted effect of over 60% in size
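Luminescence read-out: rising ELG1-luciferase signal, reflecting elevated ELG1 protein under genetic stress, flags genotoxic compounds. Cells were treated for 16 hr at 37 °C before ONE-Glo detection.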
Rab9 promoter act = activates the Rab9 promoter | Huh7 Rab9 promoter-luciferase reporter, luminescence, 24 h | Potency, µM (series often up to 9.22 µM), for the others: top-dose activation, negative = inhibition, hits mostly activators | actives 2.8% (n = 320,000) | AID 485297; also: % of control where 0% means no effect; nearly all actives have a fitted effect of over 60% in size
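Using Huh7 cells stably transfected with Rab9 promoter–luciferase, compounds were incubated 24 h at 37 °C, 5% CO2; luciferase luminescence was read 10 min after reagent addition.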
FLuc modulator = counter-screen for miR-21 project: firefly luciferase inhibitors or activators; P08659; purified FLuc, Km substrates, luminescence inhibition; Potency, µM (doses to about 57.5 µM), without a hit: top-dose activity change, negative = inhibition, usual class: inhibitors; actives 6.9% (n = 360,000);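 also: plate controls were vehicle for no effect and reference inhibitor for full effect; nearly all actives have a fitted effect of over 55% in size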
Target sequence (P08659 whole entry, looked up): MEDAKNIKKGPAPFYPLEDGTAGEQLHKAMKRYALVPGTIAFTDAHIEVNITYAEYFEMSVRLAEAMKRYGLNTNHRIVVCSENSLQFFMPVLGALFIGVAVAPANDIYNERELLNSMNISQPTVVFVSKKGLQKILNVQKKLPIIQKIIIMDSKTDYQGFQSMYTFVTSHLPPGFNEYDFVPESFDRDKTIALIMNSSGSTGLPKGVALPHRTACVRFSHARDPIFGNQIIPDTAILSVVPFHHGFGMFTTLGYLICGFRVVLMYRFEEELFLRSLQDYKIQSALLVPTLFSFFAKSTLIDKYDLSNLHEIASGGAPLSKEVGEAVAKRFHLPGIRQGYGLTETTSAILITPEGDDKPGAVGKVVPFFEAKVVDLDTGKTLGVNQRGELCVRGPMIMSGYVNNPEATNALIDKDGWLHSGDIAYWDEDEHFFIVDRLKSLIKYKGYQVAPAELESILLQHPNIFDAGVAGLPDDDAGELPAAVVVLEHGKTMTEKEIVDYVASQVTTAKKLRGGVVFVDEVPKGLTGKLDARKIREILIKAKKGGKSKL
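Purified P. pyralis luciferase, 10 nM final, with Km-level 10 uM D-luciferin and 10 uM ATP in 50 mM Tris acetate pH 7.5, 10 mM Mg acetate, 0.01% Tween-20, 0.05% BSA; 6-point qHTS titration about 60 µM downward; luminescence read.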
SMN2 splice enh = enhancers of SMN2 splice variant expression | HEK293 SMN2-luciferase splicing reporter, luminescence, 30-36 h | Potency, µM (titrated, usually from 46.1 µM), without a hit: at the highest dose activity change, positive = activation, hits mostly activators | actives 2.8% (n = 210,000); also: % of control where 0% means no effect; nearly all actives have a fitted effect of over 55% in size
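qHTS luciferase splicing reporter: luminescence rises when SMN2 exon 7 is included in transfected HEK293 cells. Compound exposure lasted 30-36 h at 37C, with 4.5 mM final sodium butyrate as control, followed by a ONE-Glo read.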
ELG1 DNA repair = inhibitors of ELG1-dependent DNA repair in HEK293T cells. HEK293T ELG1-luciferase reporter, luminescence, 16 h; DNA damage induced by 5-fluorouridine. Potency, µM (titrated, usually from 46.1 µM), for the others: top-dose activity change, negative = inhibition, actives largely listed as inhibitors. actives 2.3% (n = 330,000); also: % is scaled to controls: 0 for no effect and ±100 for the full control effect; nearly all actives have a fitted effect of over 55% in size
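5-Fluorouridine DNA damage + compound/DMSO, 2,000 cells/well, 16 h, 37 °C/5% CO2. ONE-Glo, 30 min RT, luminescence. Readout = decrease in reporter signal.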
Numbers without * were called inactive; ? = inconclusive; · = no result shown; [ ] = remark or other dose. Only some compounds are listed: those with a hit (about 9.3% of all), similar ones and a draw of the others. Calls follow the shape of the dose curve; as a rule, active = well fitted curve in the direction sought with a large enough effect; inconclusive = small, poorly fitted or top-dose-only effect, or another doubt; inactive = no such curve, though single readings can be large; an effect the other way counts as inactive or inconclusive. Potency is read from the fitted curve at half-maximal effect.

SMILES	NPC1 promoter act	ELG1 genotox	Rab9 promoter act	FLuc modulator	SMN2 splice enh	ELG1 DNA repair
COc1ccc(/C=N\NC(=O)c2cc3c(ccc4ccccc43)o2)cc1O	-2%	-9%	-1%	12µM*	·	?
CSC1=N/C(=C\c2ccc(C)s2)C(=O)S1	0%	3%	-4%	-3%	11%	6%
Cc1cc(NC(=O)C2CCCN(S(=O)(=O)c3cccc4nsnc34)C2)ccc1Br (configuration not stated)	·	·	·	5%	-9%	·
O=C(COc1cccc2c1CCN(Cc1ccc(Br)cc1)C2=O)N1CCOCC1	-4%	-6%	-1%	-1%	-46%	7.3µM*
c1ccc(-c2csc3ncnc(NCc4ccccn4)c23)cc1	-6%	-13%	-18%	-16%	·	12µM*
O=C(c1cc(-c2ccc(Br)cc2)n[nH]1)N1CCN(S(=O)(=O)c2ccc(Br)cc2)CC1	·	·	·	-1%	·	·
COC(=O)c1c(C)[nH]c(C(=O)CC#N)c1C	-2%	7%	4%	-7%	?	16%
COc1ccc(OC)c(NC(=O)Nc2ccc(Cl)cc2)c1	1%	-2%	7%	19µM*	-5%	-5%
O=C(CC1N=C2c3ccccc3N=C(SCC(=O)Nc3ccc(F)cc3)N2C1=O)NCc1ccco1 (configuration not stated)	·	·	·	2%	·	·
CCN(Cc1ccccc1)C(=O)C1CCN(S(=O)(=O)c2c(C)noc2/C=C/c2ccc(C)cc2)CC1	·	·	·	-2%	·	·
O=C(CSc1nc(-c2ccccc2)cs1)Nc1nccs1	3%	0%	15%	-1%	20%	-3%
Fc1ccc(C[n+]2csc3ccccc32)cc1	-4%	4%	2%	7.6µM*	2%	5%
CCOC(=O)C(c1ccc(OC)c(OC)c1)C1c2ccccc2C=C(C)N1C(=O)OC (configuration not stated)	·	·	·	·	-5%[9.22 µM]	·
COc1ccccc1N1CCN(c2ccc(=O)n(CC(=O)Nc3ccc(F)c(F)c3)n2)CC1	·	·	·	-10%	·	·
CCOC(=O)Cn1nc(C)n(-c2ccc(F)cc2)c1=O	1%	4%	-5%	-1%	7%	-7%
CCc1ccc(-n2nc3cc(C)c(N)cc3n2)cc1	0.32µM*	0.41µM*	0.13µM*	0.19µM*	·	?
O=C(Nc1ccccc1)c1ccc(CSc2ccccn2)cc1	1.3µM*	?	1.6µM*	2.1µM*	22µM*	?
CN(CCC#N)C(=O)CSc1ncnc2sc(-c3ccccc3)cc12	16%	-1%	20%	11µM*	-22%	-18%
Cc1cccc(C(=O)O/N=C(\N)c2ccc(Br)cc2)c1	0.56µM*	11µM*	0.71µM*	3µM*	28%	?
COC(=O)/C=c1/sc2n(c1=O)CCN=2	0%	0%	1%	2%	-8%	-1%
O=C(COc1ccc(Nc2ccccc2)cc1)Nc1ccncc1	-2%	?	-2%	-16%	·	18µM*
O=C(CCC1CCCN(C(=O)c2ccc3c(c2)OCCO3)C1)NCc1ccccc1F (configuration not stated)	26%	?	2.8µM*	17µM*	·	?
Cc1cc(F)ccc1NC(=O)CCc1c(C)nn(-c2ccc(N3CCCCC3)nn2)c1C	-3%	-5%	0%	?	·	4%
CC(=O)n1cc(N(C(=O)CCl)c2ccc(C)cc2)c2ccccc21	-45%	-24%	-54%	4%	·	23µM*
C=CCn1c(SCc2ccc(Cl)cc2)nc2cc(C(=O)N3CCC(C(N)=O)CC3)ccc2c1=O	-2%	-4%	-4%	-1%	12%	8.2µM*
COc1cccc(C(=O)Nc2ccccc2-c2nnc(-c3cc(OC)ccc3Br)o2)c1	·	·	·	-1%	5%	·
COc1ccc(C(=O)Cn2cnc3ccc(Cl)cc3c2=O)cc1F	-4%	6%	-4%	-1%	·	-1%

Compound activity (PubChem BioAssay)
